In PubChem BioAssay (NCI):
The panel holds about 79,000 compounds, 15% with a hit somewhere; the sample as a whole holds those more often. A number with no mark means an inactive call. Active and inactive are the calls of the source. No stated cut-off is given here; in the data, active means growth inhibition above about 70%; inactive means the rest.

test: NCI Yeast Anticancer Drug Screen. Data for the wt1 strain (AID 149);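 further: 0% = growth of vehicle-treated wt1 cultures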; conditions: S. cerevisiae wt1 strain (SPY 50644) growth inhibition; at 33.0 µM; stronger effect = higher value
Outline: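 Vehicle-normalised growth inhibition; strain wt1; compound exposure.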

| Structure (SMILES) | growth inhibition |
| --- | --- |
| CC1(C)[C@@H]2CC[C@]1(C)[C@H](OC(=O)CSC#N)C2 | 61% |
| S=C(N/N=C(/c1ccccc1)c1ccccn1)N1CCCCCC1 | 2% |
| Cc1ccc2[nH]c3c(C)c4cc[n+](C)cc4c(C)c3c2c1 | 6% |
| CNC(=O)OCc1c(COC(=O)NC)c(-c2ccc(-c3ccccc3)cc2)n(C)c1C | 10% |
| COc1ccccc1/C=C1\Sc2scc(-c3cccc([N+](=O)[O-])c3)[n+]2C1=O | 98% (active) |
| O=[N+]([O-])c1ccc2c(c1)C(N1CCN(CCO)CC1)Cc1ccc(F)cc1S2 (stereo unspecified) | -3% |
| Cc1ccc(CCC2=CCCc3c2ccc2ccccc32)cc1 | -8% |
| O=[N+]([O-])c1cccc2nccc(NCCCO)c12 | 10% |
| Cc1ccc(-n2cc(-c3ccc(Cl)cc3)c(C#N)c2N)cc1 | -2% |
| Cc1ccc(S/N=C\c2ccccc2O)cc1 | 1% |
| O=C(O)C1OC1(c1cccc(Cl)c1)c1ccccc1Cl (stereo unspecified) | 41% |
| NC(=S)N/N=C\c1nccc2ccccc12 | 76% (active) |
| Clc1cccc(C(Nc2nncs2)Nc2nncs2)c1Cl | 11% |
| O=C(OCC=C1CCCC1)c1cc([N+](=O)[O-])cc([N+](=O)[O-])c1 | 86% (active) |
| O=C(Nc1ccccc1)C(=O)C(C(=O)c1ccccc1)C(c1ccccc1)c1ccccc1 (stereo unspecified) | 10% |
| N#CN1C2CCC1CC(=O)C2 | -53% |
| COc1ccccc1C(=O)OCC1CCCN2CCCCC12 (stereo unspecified) | 76% (active) |
| CCNc1nnc(CSc2nc(-c3ccccc3)c(-c3ccccc3)[nH]2)s1 | 81% (active) |
| O=C1c2ccccc2-c2n[nH]c3cccc1c23 | 10% |

same assay, conditions: S. cerevisiae wt1 strain (SPY 50644) growth inhibition; at 100.0 µM; stronger effect = higher value

| Structure (SMILES) | growth inhibition |
| --- | --- |
| CCC/C(Cl)=N\OC(=O)Nc1cccc(C(F)(F)F)c1 | 5% |
| [O-][n+]1c2ccc(O)cc2nc2ccc(Cl)cc21 | 53% |
| Clc1ccccc1C1OC1c1ccccc1Cl (stereo unspecified) | -26% |
| c1ccc2c(c1)c1ncccc1c1nccnc21 | 19% |
| CC(=O)Nc1ccc2c(c1)C(=Nc1ccc(C(=O)O)cc1)c1ccccc1-2 | 51% |
| COc1ccc(OC)c2cc3ccccc3cc12 | -4% |
| COc1cc(C2c3cc4c(cc3OC(NNc3ccccc3)C2C)OCO4)cc(OC)c1OC (stereo unspecified) | 94% (active) |
| O=C1c2cc([N+](=O)[O-])ccc2-c2cccc(F)c21 | 20% |
| CCCCCCCCCCCC(=O)N(C)C | 99% (active) |
| CCCCCCCCCCCC1=C(O)C(=O)C=C(O)C1=O | 91% (active) |
| Cc1ccc(CSC(N)=Nc2ccccc2)cc1C | 21% |
| CCCCCCCCCCC1CCC(=O)O1 (stereo unspecified) | 98% (active) |
| O=[N+]([O-])c1cc(CCl)ccc1CCl | 97% (active) |
| Nc1ccc2c(c1)C(=O)c1cccc(N)c1C2=O | 61% |
| CCCCCCCCCCNC(=O)OCC | 98% (active) |
| CC1=C(C)Cc2c(O)ccc(O)c2C1 | -20% |

| Structure (SMILES) | growth inhibition |
| --- | --- |
| COc1ccc2c(c1)C(=O)c1ccccc1C2 | 4% |
| CCC(=O)OCCn1c2nc(=O)[nH]c(=O)c-2nc2cc(C)c(C)cc21 | 11% |
| O=C(OCCN1CCCCCC1)C(c1ccsc1)C1CCCCC1 (stereo unspecified) | 19% |
| Oc1c(Br)cc(Br)cc1C1CCCCC1 | 98% (active) |
| CC1(C)[C@@H]2CC[C@]1(C)[C@H](OC(=O)CSC#N)C2 | 96% (active) |
| S=C(N/N=C(/c1ccccc1)c1ccccn1)N1CCCCCC1 | -2% |
| Cc1ccc2[nH]c3c(C)c4cc[n+](C)cc4c(C)c3c2c1 | 79% (active) |
| CNC(=O)OCc1c(COC(=O)NC)c(-c2ccc(-c3ccccc3)cc2)n(C)c1C | 23% |
| COc1ccccc1/C=C1\Sc2scc(-c3cccc([N+](=O)[O-])c3)[n+]2C1=O | 94% (active) |
| O=[N+]([O-])c1ccc2c(c1)C(N1CCN(CCO)CC1)Cc1ccc(F)cc1S2 (stereo unspecified) | 15% |
| Cc1ccc(CCC2=CCCc3c2ccc2ccccc32)cc1 | -9% |
| O=[N+]([O-])c1cccc2nccc(NCCCO)c12 | 16% |
| Cc1ccc(-n2cc(-c3ccc(Cl)cc3)c(C#N)c2N)cc1 | -3% |
| Cc1ccc(S/N=C\c2ccccc2O)cc1 | 1% |
| O=C(O)C1OC1(c1cccc(Cl)c1)c1ccccc1Cl (stereo unspecified) | 93% (active) |
| NC(=S)N/N=C\c1nccc2ccccc12 | 99% (active) |
